PubChem BioAssay (EPA / NIEHS)
The source holds several records for some structures; these can differ, active in one and inactive in another. The source made the active and inactive calls. How the source made its calls: active means hit-call score of the fitted dose curve at least 0.9, where 1 is the maximum; inactive means score below 0.9.

assay: CCTE_Shafer_MEA_acute_cross_correlation_area: CCTE's Neural Acute Assay for Area of Cross Correlation, Shafer Lab (AID 2284024);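 further: curves fitted for loss of cross-correlation area so actives lower synchrony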
Experimental: CCTE_Shafer_MEA_acute assay is conducted using Axion Biosystems 48 well microelectrode array (MEA) plates and Maestro recording system. Each well of the MEA plate contains a grid of 16 microelectrodes embedded in the culture surface. Electrically active cells, such as neurons, can be cultured over the electrodes, and electrical activity in these cells can be recorded extracellularly. The spontaneous firing of neurons is captured from each electrode on a microsecond timescale providing both temporally and spatially precise data. […] The CCTE_Shafer_MEA_acute assay uses primary cultures of rat cortical neurons. As these cultures mature over time, neural networks develop functional activity and form cohesive networks in which electrical activity can be highly coordinated. Baseline 40-minute recordings are made on days post-plating 13 or 15, followed by a secondary 40-minute recording after chemical exposure.CCTE_Shafer_MEA_acute_cross_correlation_area is a component of the CCTE_Shafer_MEA_acute assay. It measures the area under the well-wide pooled inter-electrode cross-correlation of action potential firing (not normalized to auto-correlations) within a window centered around 0 for the phase lag during a recording in a microelectrode array (MEA) using Axion Biosystems Maestro 768 channel amplifier with the AxIS adaptive spike detector. The recordings before and after chemical treatment are used to calculate a percent change in the cross correlation area in each well.Data from the assay component CCTE_Shafer_MEA_acute_cross_correlation_area was analyzed into 1 assay endpoint. This assay endpoint, CCTE_Shafer_MEA_acute_cross_correlation_area, was analyzed in the negative analysis fitting direction relative to DMSO as the negative control and baseline of activity. Using a type of functional reporter, gain or loss-of-signal activity can be used to understand electrical activity.
Spontaneous activity in the cortical cultures was recorded using an Axion Biosystems Maestro 768 channel amplifier and Axion Integrated Studios (AxIS) v1.8 (or later) software. The amplifier recorded from all channels simultaneously (gain = 1200 x; sampling rate = 12.5 kHz/channel): raw signals were filtered with a Butterworth band-pass filter (300-5000 Hz), which filters out slower local field potentials leaving only fast potentials, i.e., "spikes", arising from extracellular currents associated with action potentials (Pine 2006; Wheeler and Nam 2011). On-line spike detection of filtered signals was conducted with the AxIS adaptive spike detector, using a threshold of 8x the root mean squared (rms) noise on each channel. Any electrodes with rms noise levels greater than 5 uV were grounded (e.g., no data were recorded). Once grounded, an electrode was grounded for the duration of the experiment. All recordings were conducted at 37 C. Wells were deemed usable if on the day of the exposure >/= 10 electrodes were active (defined as >/= 5 spikes/min). On DIV 13 or 15, a minimum of three wells from one cortical culture preparation were treated with each compound (0.03-40 uM). Prior to recording baseline activity, each mwMEA plate was placed in the Maestro at 37 C and allowed to sit for 20 min while firing rates stabilized. Baseline activity (40 min) was recorded before the addition of each compound. An additional 40 min of spontaneous activity was recorded in the presence of each compound. Changes in network parameters relative to baseline were assessed following compound treatment.

SMILES	outcome	AC50
O=[N+]([O-])O	inactive	230 nM (active)
CP(=O)(O)CCC(N)C(=O)O (stereo unspecified)	inactive	–
Cc1ccc(OP(=O)(Oc2ccc(C)cc2)Oc2ccc(C)cc2)cc1 (tested in a mixture with another compound)	inactive	–
CC1(C)[C@H](C=C(Cl)Cl)[C@@H]1C(=O)O[C@@H](C#N)c1cccc(Oc2ccccc2)c1	–	170 nM (active)
CCCC[N+](CCCC)(CCCC)CCCC	–	9.53 nM (active)
O=C(O)CNCP(=O)(O)O	inactive	–
CC1(C)[C@@H](C=C(Cl)Cl)[C@@H]1C(=O)O[C@@H](C#N)c1ccc(F)c(Oc2ccccc2)c1	–	208 nM (active)
CP(=O)(O)CC[C@H](N)C(=O)O	inactive	–
O=c1c2ccccc2c(=O)c2c1cc(Cl)c1[nH]c3c([nH]c12)c(Cl)cc1c(=O)c2ccccc2c(=O)c13	inactive	–
COc1ccc(CO)cc1	inactive	–
Oc1ccc(C2(c3ccc(O)cc3)c3ccccc3-c3ccccc32)cc1	–	25.2 nM (active)
c1cc[n+]2c(c1)-c1cccc[n+]1CC2	inactive	–
CC1(C)[C@H](C(=O)O[C@H](C#N)c2cccc(Oc3ccccc3)c2)[C@@H]1C=C(Br)Br	–	203 nM (active)
[Cd+2].[Cl-].[Cl-]	inactive	–
C#CCN(C)[C@H](C)Cc1ccccc1	inactive	–
